Results as given in PubChem BioAssay.
Measured potencies and affinities stand elsewhere. The source made the active and inactive calls.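 The calls were made as follows, unless noted: active = primary screen inhibitor hit that blocks the TRPC4 channel at some tested dose, yielding a dose curve; inactive = the rest.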

Molecular target: Short transient receptor potential channel 4 (Mus musculus) (UniProt Q9QUQ5)
Assay: potentiation of DAMGO-evoked TRPC4 calcium signal – cell-based, HEK293 TRPC4/mu-opioid, Fluo-4 calcium, EC20 DAMGO, dose response (AID 434941;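 active = earlier screen potentiator hit that boosts the TRPC4 ion channel at some dose, with a dose response; inactive = no potentiation, no dose response, or not a prior hit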;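 also: calcium entry triggered by an EC20 dose of DAMGO at the co-expressed mu-opioid receptor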)
Settings: HEK293 TRPC4/mu-opioid cells, Fluo-4 calcium fluorescence; series mostly up to 20 µM

Chain of Short transient receptor potential channel 4 (Mus musculus) (Q9QUQ5 whole entry, looked up): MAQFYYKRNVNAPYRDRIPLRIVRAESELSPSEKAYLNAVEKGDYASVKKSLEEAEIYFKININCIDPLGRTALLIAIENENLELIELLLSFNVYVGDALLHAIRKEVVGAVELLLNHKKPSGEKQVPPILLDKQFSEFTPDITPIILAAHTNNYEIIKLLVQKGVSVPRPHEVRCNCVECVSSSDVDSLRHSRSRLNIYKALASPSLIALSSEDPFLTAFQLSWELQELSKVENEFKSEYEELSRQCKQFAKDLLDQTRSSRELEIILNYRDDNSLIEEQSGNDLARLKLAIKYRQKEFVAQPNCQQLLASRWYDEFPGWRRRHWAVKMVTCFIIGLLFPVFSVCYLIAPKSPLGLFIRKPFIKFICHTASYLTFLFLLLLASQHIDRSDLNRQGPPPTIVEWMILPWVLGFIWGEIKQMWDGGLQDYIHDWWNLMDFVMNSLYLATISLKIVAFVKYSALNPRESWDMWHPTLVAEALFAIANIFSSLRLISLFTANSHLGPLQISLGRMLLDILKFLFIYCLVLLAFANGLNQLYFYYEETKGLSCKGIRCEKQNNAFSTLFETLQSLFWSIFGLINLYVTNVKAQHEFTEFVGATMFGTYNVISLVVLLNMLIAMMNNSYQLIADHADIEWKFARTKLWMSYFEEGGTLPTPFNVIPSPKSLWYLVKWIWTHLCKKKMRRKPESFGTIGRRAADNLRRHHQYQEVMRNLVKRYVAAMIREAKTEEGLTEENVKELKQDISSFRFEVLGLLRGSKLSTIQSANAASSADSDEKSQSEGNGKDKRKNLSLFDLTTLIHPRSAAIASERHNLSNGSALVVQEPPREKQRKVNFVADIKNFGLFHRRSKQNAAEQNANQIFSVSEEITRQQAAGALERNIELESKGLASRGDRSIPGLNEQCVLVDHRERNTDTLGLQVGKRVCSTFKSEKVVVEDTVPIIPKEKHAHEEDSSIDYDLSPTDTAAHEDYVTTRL

outcome, inactive:
CCCCN(CC)CCNC(=O)Cn1cc2c(n1)-c1c(oc(C(=O)N3CCCC3)c1C)CC2
Cc1ccc(NC(=S)NC2CC3CCC(C2)N3Cc2ccco2)c(C)c1 (stereo not drawn)
COc1ccc(N2CCN(Cc3nc4ccccc4n3C)CC2)cc1
CCC(=O)NC(C)C(c1cccs1)N1CCN(c2ccccc2)CC1 (stereo not drawn)
CC(=O)n1cc([C@H]2C=C(C(=O)NCc3ccccc3)O[C@@H](OCc3ccc(CO)cc3)C2)c2ccccc21
CCN1CCCC1CNC(=O)c1cc2c(OC)cccc2[nH]1 (stereo not drawn)
COc1ccc(F)cc1CN1CCN(C(=O)CCC(=O)Nc2nnc(C(C)C)s2)CC1
CN(CCOc1ccc(Br)cc1)CC(O)c1ccccc1 (stereo not drawn)
CCN1CCN(c2c(Cl)cccc2NC(=O)c2ccc([N+](=O)[O-])cc2)CC1
CCn1c(=O)c(C(=O)NNC(=O)c2ccccc2F)c(O)c2ccccc21
CN1C(CC(=O)Nc2ccc(Br)cc2)c2ccccc2CC1(C)C (stereo not drawn)
COc1ccc(C(CNCC(O)COc2c(C)ccc(C)c2C)N(C)C)cc1 (stereo not drawn)
COc1ccc(C(CNC(=O)C(Cc2ccccc2)NC(N)=O)N(C)C)cc1 (stereo not drawn)
CCCN(CCC)CCNC(=O)CCC(=O)Nc1ccc2nc(N3CCOCC3)cc(C)c2c1
Fc1ccc(NC(=S)NCCc2ccccn2)cc1
Cc1noc(C)c1CCC(=O)NC1CCCN(Cc2ccc(CC(C)C)cc2)C1 (stereo not drawn)
COc1ccc(C(CCNCc2ccc(N(C)C)cc2)c2ccccc2)cc1 (stereo not drawn)
COc1ccc(-c2nn(-c3ccccc3C)cc2CNCc2cccnc2)cc1F
CN(C)C(CNC(=O)c1cccc(S(=O)(=O)N(C)C)c1)c1ccccc1 (stereo not drawn)
Nc1c(C(=O)c2ccccc2)sc2nsc(SCCN3CCCC3)c12
CC1CC(C)CN(CCCNC(=O)c2ccc3c(c2)N(Cc2ccccc2)C(=O)c2ccccc2S3=O)C1 (stereo not drawn)
CN(C)c1ccc(C(CNC(=O)Cc2cccc3ccccc23)N(C)C)cc1 (stereo not drawn)
Cc1csc2c(N3CCN(C(=S)Nc4ccc(C(F)(F)F)cc4)CC3)ncnc12
O=S(=O)(NCCc1csc(-c2ccccc2)n1)c1cccnc1
COc1ccc(-c2nc(CSCC(=O)NC3CCN(Cc4ccccc4)CC3)c(C)o2)cc1OC
NC(N)=NN=C1CCCCCCCCCCC1
CCn1c(CN2CCN(Cc3ccc(C)cc3)C(CCO)C2)nc2ccccc21 (stereo not drawn)
COc1ccc(C(CNc2nc(-c3cccnc3)nc3ccccc23)N(C)C)cc1 (stereo not drawn)
Cc1ccc(Cn2c(SCCN3CCCCC3)nc3c2c(=O)n(C)c(=O)n3C)cc1
COc1ccc(C(CNC(=O)CCOc2ccccc2)N(C)C)cc1 (stereo not drawn)
CCOC(=O)C1(CCOc2ccccc2)CCN(Cc2cc(OC)ccc2OC)CC1
Cc1cccc(NC(=S)NCC(c2ccccc2)N(C)C)c1 (stereo not drawn)
CC(C)n1cnc2c(N(C)c3ccccc3)nc(N(CCN(C)C)Cc3ccccc3)nc21
CC(CN1CCCC(C(N)=O)C1)c1ccccc1 (stereo not drawn)
O=c1c(Cc2ccc(F)cc2)c(O)ccn1CCc1cnc[nH]1
Cc1c(Cl)cccc1NC(=S)NCC(c1cccnc1)N(C)C (stereo not drawn)
COc1ccc(C(CNC(=O)c2ccc3c(c2)OCCO3)N(C)C)cc1 (stereo not drawn)
O=C(NC1CCCN(Cc2ccc(Cl)cc2)C1)C1CCC1 (stereo not drawn)
CN(C)c1ccc(-c2sc(Nc3ccccc3)n[n+]2-c2ccc(F)cc2)cc1

Molecular target: Short transient receptor potential channel 4 (Mus musculus) (UniProt Q9QUQ5)
Assay: block of DAMGO-driven TRPC4 calcium entry – cell-based, HEK293 TRPC4/mu-opioid, Fluo-4 calcium, dose response (AID 434942)
Settings: HEK293 TRPC4/mu-opioid cells, DAMGO-evoked Fluo-4 calcium ratio; series mostly up to 20 µM

outcome, inactive:
CCCCN(CC)CCNC(=O)Cn1cc2c(n1)-c1c(oc(C(=O)N3CCCC3)c1C)CC2
Cc1ccc(NC(=S)NC2CC3CCC(C2)N3Cc2ccco2)c(C)c1 (stereo not drawn)
COc1ccc(N2CCN(Cc3nc4ccccc4n3C)CC2)cc1
CCC(=O)NC(C)C(c1cccs1)N1CCN(c2ccccc2)CC1 (stereo not drawn)
CC(=O)n1cc([C@H]2C=C(C(=O)NCc3ccccc3)O[C@@H](OCc3ccc(CO)cc3)C2)c2ccccc21
CCN1CCCC1CNC(=O)c1cc2c(OC)cccc2[nH]1 (stereo not drawn)
COc1ccc(F)cc1CN1CCN(C(=O)CCC(=O)Nc2nnc(C(C)C)s2)CC1
CN(CCOc1ccc(Br)cc1)CC(O)c1ccccc1 (stereo not drawn)
CCN1CCN(c2c(Cl)cccc2NC(=O)c2ccc([N+](=O)[O-])cc2)CC1
CCn1c(=O)c(C(=O)NNC(=O)c2ccccc2F)c(O)c2ccccc21
CN1C(CC(=O)Nc2ccc(Br)cc2)c2ccccc2CC1(C)C (stereo not drawn)
COc1ccc(C(CNCC(O)COc2c(C)ccc(C)c2C)N(C)C)cc1 (stereo not drawn)
COc1ccc(C(CNC(=O)C(Cc2ccccc2)NC(N)=O)N(C)C)cc1 (stereo not drawn)
CCCN(CCC)CCNC(=O)CCC(=O)Nc1ccc2nc(N3CCOCC3)cc(C)c2c1
Fc1ccc(NC(=S)NCCc2ccccn2)cc1
Cc1noc(C)c1CCC(=O)NC1CCCN(Cc2ccc(CC(C)C)cc2)C1 (stereo not drawn)
COc1ccc(C(CCNCc2ccc(N(C)C)cc2)c2ccccc2)cc1 (stereo not drawn)
COc1ccc(-c2nn(-c3ccccc3C)cc2CNCc2cccnc2)cc1F
CN(C)C(CNC(=O)c1cccc(S(=O)(=O)N(C)C)c1)c1ccccc1 (stereo not drawn)
Nc1c(C(=O)c2ccccc2)sc2nsc(SCCN3CCCC3)c12
CC1CC(C)CN(CCCNC(=O)c2ccc3c(c2)N(Cc2ccccc2)C(=O)c2ccccc2S3=O)C1 (stereo not drawn)
CN(C)c1ccc(C(CNC(=O)Cc2cccc3ccccc23)N(C)C)cc1 (stereo not drawn)
Cc1csc2c(N3CCN(C(=S)Nc4ccc(C(F)(F)F)cc4)CC3)ncnc12
O=S(=O)(NCCc1csc(-c2ccccc2)n1)c1cccnc1
COc1ccc(-c2nc(CSCC(=O)NC3CCN(Cc4ccccc4)CC3)c(C)o2)cc1OC
NC(N)=NN=C1CCCCCCCCCCC1
CCn1c(CN2CCN(Cc3ccc(C)cc3)C(CCO)C2)nc2ccccc21 (stereo not drawn)
COc1ccc(C(CNc2nc(-c3cccnc3)nc3ccccc23)N(C)C)cc1 (stereo not drawn)
Cc1ccc(Cn2c(SCCN3CCCCC3)nc3c2c(=O)n(C)c(=O)n3C)cc1
COc1ccc(C(CNC(=O)CCOc2ccccc2)N(C)C)cc1 (stereo not drawn)
CCOC(=O)C1(CCOc2ccccc2)CCN(Cc2cc(OC)ccc2OC)CC1
Cc1cccc(NC(=S)NCC(c2ccccc2)N(C)C)c1 (stereo not drawn)
CC(C)n1cnc2c(N(C)c3ccccc3)nc(N(CCN(C)C)Cc3ccccc3)nc21
CC(CN1CCCC(C(N)=O)C1)c1ccccc1 (stereo not drawn)
O=c1c(Cc2ccc(F)cc2)c(O)ccn1CCc1cnc[nH]1
Cc1c(Cl)cccc1NC(=S)NCC(c1cccnc1)N(C)C (stereo not drawn)
COc1ccc(C(CNC(=O)c2ccc3c(c2)OCCO3)N(C)C)cc1 (stereo not drawn)
O=C(NC1CCCN(Cc2ccc(Cl)cc2)C1)C1CCC1 (stereo not drawn)
CN(C)c1ccc(-c2sc(Nc3ccccc3)n[n+]2-c2ccc(F)cc2)cc1
